KCNQ2 block – KCNQ2 (rat) channel inhibition; B-score at 10 µM; CHO-K1 KCNQ2, FluxOR thallium flux, 20 min; active compounds read low; 310,000 compounds, 1.1% hits;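 active = fluorescence ratio B-score at most minus 3 library SDs, with starting brightness B-score within 2 library SDs, cut at about -5.5 in these data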
KCNQ2 enhance – KCNQ2 (rat) channel potentiation; O88943; CHO-K1 KCNQ2, FluxOR thallium flux fluorescence; active compounds read high; B-score at 10 µM; 310,000 compounds, 0.54% hits; AID 2239;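 active = fluorescence ratio B-score at least 3 SD of library B-scores, with initial fluorescence B-score within 3 of them, cut at about 5.3 in these data; same plate scores as AID 2156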;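 also: B-score of peak minus minimum over baseline fluorescence ratio after K+ and Tl+ stimulus; positive B-score means potentiation of KCNQ2 with more thallium influx and brighter signal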
Kir21 confirm – confirmation of mouse Kir2.1 potassium channel inhibitors. 2,300 compounds, 41% hits. shares compounds with KCNQ2 enhance. Kir2.1-expressing cells, FluxOR thallium flux fluorescence; active compounds read low. Tl flux remaining, % of negative control (active compounds read low), % at 10 µM;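 active = Primary-screen hit whose thallium flux fell at least 3 control SD below untreated wells in both duplicates, with normal baseline fluorescence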
HEK293 ctr – parental HEK293 activity in Kir2.1 inhibitor counter-screen | shares compounds with KCNQ2 enhance | parental HEK293 cells, FluxOR thallium flux fluorescence; 0% = unstimulated blank wells | FluxOR signal as % of negative control (100 = no effect), % at 10 µM | 2,300 compounds, 19% hits;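 active = dye signal at least 3 control SD above or below untreated wells in both duplicates, raw fluorescence within 3, either direction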;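 also: percent is based on the flux ratio of peak minus minimum fluorescence over baseline F0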
CHO-K1 ctr – parental CHO-K1 activity in KCNQ2 potentiator counter-screen; AID 2282; parental CHO-K1 cells, FluxOR thallium flux fluorescence; zero = vehicle mean+3SD, 100% = vehicle-minus-blank window; 1,200 compounds, 43% hits; shares compounds with KCNQ2 enhance; activity increase over 3SD of controls, % at 10 µM;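 active = signal rise of at least 3 SD above the untreated control mean, in both duplicate wells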;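 also: counter screen of KCNQ2 potentiator hits so any rise reflects channel-independent effects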
KCNQ1 pot spec – tests whether KCNQ2 potentiators also act on human KCNQ1. shares compounds with KCNQ2 enhance. CHO KCNQ1 stable, FluxOR thallium flux fluorescence; beyond 3SD, as % of vehicle-control signal. activation over 3SD threshold, % at 10 µM. 1,200 compounds, 28% hits. AID 2283;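 active = fluorescence ratio rise of at least 3 SD of vehicle wells above their mean, in both replicate wells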
Target sequence (P51787 whole entry, looked up): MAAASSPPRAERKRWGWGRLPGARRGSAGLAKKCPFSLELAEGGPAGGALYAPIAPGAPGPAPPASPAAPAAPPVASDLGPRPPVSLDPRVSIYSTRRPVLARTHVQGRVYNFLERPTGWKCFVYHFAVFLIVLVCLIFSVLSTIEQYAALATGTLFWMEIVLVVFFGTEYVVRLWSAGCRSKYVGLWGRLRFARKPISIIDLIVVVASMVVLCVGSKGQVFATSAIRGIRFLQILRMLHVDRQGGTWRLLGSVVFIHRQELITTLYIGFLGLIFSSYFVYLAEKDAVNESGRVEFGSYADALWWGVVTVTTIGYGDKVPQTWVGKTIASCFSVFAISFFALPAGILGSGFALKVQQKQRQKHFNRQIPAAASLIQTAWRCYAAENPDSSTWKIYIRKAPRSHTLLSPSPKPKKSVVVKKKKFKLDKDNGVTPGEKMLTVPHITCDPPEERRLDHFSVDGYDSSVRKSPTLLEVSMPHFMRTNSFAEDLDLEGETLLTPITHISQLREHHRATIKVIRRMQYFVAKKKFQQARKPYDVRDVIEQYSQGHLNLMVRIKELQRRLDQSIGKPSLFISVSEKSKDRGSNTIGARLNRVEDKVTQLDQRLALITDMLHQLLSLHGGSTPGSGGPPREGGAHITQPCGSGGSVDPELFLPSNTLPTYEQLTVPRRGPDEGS
KCNQ2 pot confirm – confirmation of rat KCNQ2 potassium channel potentiators; shares compounds with KCNQ2 enhance; CHO-KCNQ2 cells, FluxOR thallium flux fluorescence; potentiation, less the hit threshold, % at 10 µM; 1,200 compounds, 68% hits;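 active = fluorescence ratio rising 3 SD or more over the vehicle control mean in both replicates, plus primary screen hit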;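 also: peak minus minimum thallium fluorescence divided by baseline after K/Tl stimulus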
Kir21 spec – tests whether KCNQ2 potentiators also affect mouse Kir2.1; HEK293 Kir2.1, FluxOR thallium flux fluorescence; 1,200 compounds, 2% hits; activity over 3SD threshold, % at 10 µM; shares compounds with KCNQ2 enhance;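 active = fluorescence ratio rise of at least 3 SD above the vehicle-control mean, seen in both replicates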
KCNQ2 W236L MoA – rat KCNQ2 W236L mutant potentiation by KCNQ2 potentiators. shares compounds with KCNQ2 enhance. CHO KCNQ2-W236L, automated patch clamp current. current increase over 3SD of negative controls (%), active compounds read high, % at 25 µM. 940 compounds, 10% hits;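 active = current increase at least 3 SD of the untreated controls above them in both duplicate recordings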
Hits are given with their value; n = inactive; x = no result given. A selection: hits, their analogues and other compounds. The true share with any hit is near 1.6%.

SMILES | KCNQ2 block | KCNQ2 enhance | Kir21 confirm | HEK293 ctr | others
CC(O)(CS(=O)(=O)Cc1ccccc1)c1ccccc1Cl (centres undefined) | n | x | x | x
CC(C)(C)C(=O)Nc1nnc(SCC(=O)NC2CCCC2)s1 | n | x | x | x
COc1ccc2oc(=N)c(C(=O)Nc3ccc(C)cc3)cc2c1 | n | x | x | x
COc1cc(CNC2CCCC2)cc(Cl)c1OCc1ccccc1Cl | n | x | 31.0% | n
Cc1c(C(=O)NC2CCN(Cc3ccccc3)C2)oc2ccc(Br)cc12 (centres undefined) | n | x | 60% | n
CCc1ccc(S(=O)(=O)/N=C2\C=C(Nc3ccc(C(=O)O)cc3)C(=O)c3ccccc32)cc1 | n | n | x | x
CCSc1n[nH]c2nc3c(c(=O)n12)C1(CCCC1)Cc1ccccc1-3 | n | x | x | x
O=C(NCc1cn2ccsc2n1)c1cccc(C(F)(F)F)c1 | n | x | x | x
O=C(NNC(=O)c1nn(-c2ccc(F)cc2)ccc1=O)c1ccccc1Cl | n | x | x | x
c1ccc(CCCNc2ncnc3nc[nH]c23)cc1 | n | n | n | n
CCCCCN(C(=O)CCC(=O)OCC(=O)N1CCCC(C)C1)c1c(N)n(CCCC)c(=O)[nH]c1=O (centres undefined) | n | n | x | x
CCCCNCc1cc(Br)c(OCc2cccs2)c(OC)c1 | n | x | 19.5% | n
CCOc1ccc(CCNC(=O)C2CCCN(c3ncnc4c3nc3n4CCCCC3)C2)cc1 (centres undefined) | n | x | x | x
COc1ccc(C(=O)Nn2c(SCc3cccc([N+](=O)[O-])c3)nc3ccccc3c2=O)cc1 | n | x | x | x
COc1ccc(C(=O)Nc2cccc3ccccc23)cc1 | n | x | x | x
C/C(N)=C(/C#N)C(=O)COC(=O)CCCNC(=O)c1ccc(Cl)cc1 | n | n | x | x
Oc1c(Cl)cc(Cl)cc1/C=N/NC(=S)NC1CC2C=CC1C2 (centres undefined) | n | 7.2 | n | n | CHO-K1 ctr=n;KCNQ1 pot spec=70;KCNQ2 pot confirm=n;Kir21 spec=n
CCCCN(CCCNC(=O)CN1C(=O)COc2ccc(S(=O)(=O)N3CCC(C)CC3)cc21)Cc1ccccc1 | n | n | 66% | n
CCCCCCCCC[n+]1cccc2c3ccccc3ccc21 | n | x | 6.5% | n
Cc1ccc(C)c(NC(=O)C(=O)NCC2CCCN2S(=O)(=O)c2cccs2)c1 (centres undefined) | n | x | x | x
Cc1nc(NCCc2cnc[nH]2)c2oc3ccccc3c2n1 | n | n | x | x
O=C(CCC(=O)OCc1ccc([N+](=O)[O-])cc1Cl)Nc1ccccc1 | n | n | x | x
CC1=NN(c2cccc(C(=O)O)c2)C(=O)/C1=C\C=C/c1ccccc1 | n | 7.2 | n | n | CHO-K1 ctr=33;KCNQ1 pot spec=n;KCNQ2 pot confirm=36;Kir21 spec=n;KCNQ2 W236L MoA=n
Cc1cccc(C)c1NC(=O)/C(=C/c1ccco1)c1ccccc1 | n | x | x | x
Cc1cccc(C)c1NC(=O)C(=O)NCC1CCCN1S(=O)(=O)c1cccs1 (centres undefined) | n | n | x | x
SMILES | KCNQ2 block | KCNQ2 enhance | Kir21 confirm | HEK293 ctr | others
CCOc1cc(C(=O)N2CCC3(CC2)NCCc2[nH]cnc23)cc(OCC)c1OCC | n | x | x | x
C/C(=N\NC(=O)c1cc2ccccc2cc1O)c1ccc(C)o1 | n | 6.7 | n | 412% | CHO-K1 ctr=n;KCNQ1 pot spec=1.0;KCNQ2 pot confirm=67;Kir21 spec=n;KCNQ2 W236L MoA=n
COc1ccccc1NC(=O)N(Cc1ccccc1)c1ccccn1 | n | x | x | x
CCOC(=O)Cn1c2ccc(OC)cc2c2nc3ccccc3nc21 | n | x | x | x
CNC(=O)/C(=C\c1cccc(Oc2ccccc2)c1)NC(=O)c1ccccc1 | n | x | x | x
COc1ccccc1OCCCc1c(C)n[nH]c1C | n | 5.8 | n | n | CHO-K1 ctr=42;KCNQ1 pot spec=n;KCNQ2 pot confirm=n;Kir21 spec=n;KCNQ2 W236L MoA=n
